Our source for the growth values is PubChem BioAssay (NCI).

Compounds without any hit were thinned out: in the full panel of roughly 83,000, 20% have a hit.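 Cell lines were cultured in 96-well plates, exposed to a single compound concentration, and assessed for percent growth 48 hours later.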 Values without a mark were called inactive. Calls of active or inactive are those of the source. Rule for the calls: active = growth percent below 10; inactive = the rest.

Test systems include DU-145 prostate; K-562 leukemia; MALME-3M melanoma; MDA-MB-231 breast; RXF 393 renal; SF-268 CNS; SF-295 CNS; UACC-257 melanoma; M14 melanoma.
Test in all cases: NCI-60 one-dose screen, 48 h (100 = growth as untreated, 0 = no growth, -100 = all killed)
Common to all, as to settings: 10 µM unless noted

Regarding `O=C1c2cc3c(cc2-c2c1c1cc(F)c(F)cc1c(=O)n2C[C@H](O)CO)OCO3`, the growth with DU-145 prostate was 1.97% (active); with K-562 leukemia, 6.33% (active); with MALME-3M melanoma, -21.3% (active); in the assay with MDA-MB-231 breast it was 5.4% (active); in the assay on RXF 393 renal, -51.5% (active); in the assay on SF-268 CNS, 6.49% (active). Moreover, the growth in the assay with SF-295 CNS was -7.95% (active); in the assay with UACC-257 melanoma, -37.2% (active); in the assay with M14 melanoma it was 1.79% (active).
Take `O=C(CN1CCN(c2cc3c(cc2F)c(=O)c(C(=O)O)cn3C2CC2)CC1)Nc1nc(-c2ccc(Cl)cc2)cs1`: the growth was 32% with DU-145 prostate; 25.3% in the assay with K-562 leukemia; 31.6% in the assay with MALME-3M melanoma; 24.6% in the assay on MDA-MB-231 breast; 23.3% in the assay on RXF 393 renal; 29.7% with SF-268 CNS. Besides, the growth in the assay with SF-295 CNS was 10.8%; in the assay on UACC-257 melanoma, 7.83% (active); in the assay on M14 melanoma it was 27.5%.
With `CS(=O)CCCCCN=C=S` (stereo unspecified), the growth with DU-145 prostate was 9.76% (active); in the assay on K-562 leukemia, -0.259% (active); in the assay on MALME-3M melanoma, -11.5% (active); with MDA-MB-231 breast it was 9.17% (active); with RXF 393 renal it was -34.7% (active); in the assay with SF-268 CNS, 8.94% (active). Moreover, the growth was 51% in the assay on SF-295 CNS, -6.89% (active) with UACC-257 melanoma and 8.73% (active) in the assay on M14 melanoma.
Turning to `CC(C)Oc1nc2c(c(=O)n(C)c(=O)n2C)n1C`, the growth is 105% in the assay on DU-145 prostate; 95% in the assay on K-562 leukemia; 107% in the assay with MALME-3M melanoma; 103% in the assay on MDA-MB-231 breast; 116% in the assay with RXF 393 renal; 100% in the assay on SF-268 CNS. Besides, the growth in the assay on SF-295 CNS is 101%; with UACC-257 melanoma, 88%; in the assay with M14 melanoma, 107%.
Consider `C[C@]12C[C@@H](c3ccoc3)OC(=O)[C@@H]1CC[C@]1(C)[C@@H]2CC[C@@H](O)[C@]1(C)O`, for which the growth in the assay on DU-145 prostate is 73%; in the assay with K-562 leukemia, 39.8%; in the assay on MALME-3M melanoma, 81.6%; in the assay with MDA-MB-231 breast, 74.6%; with RXF 393 renal it was 102%; in the assay with SF-268 CNS, 106%. In addition, the growth is 51.7% with SF-295 CNS, 83% with UACC-257 melanoma and 82.4% with M14 melanoma.
`CN1CCOCCOCCOc2ccccc2NC(=O)c2nc(cnc2N)-c2ccc(cc2)S1(=O)=O`: the growth in the assay with DU-145 prostate is 31.1%; in the assay on K-562 leukemia, 15.9%; with MALME-3M melanoma, 55.7%; in the assay on MDA-MB-231 breast it was 66.3%; with RXF 393 renal, 29.9%; in the assay on SF-268 CNS, 63.3%. For the same molecule, the growth in the assay on SF-295 CNS was 57.7%; with UACC-257 melanoma, -34.6% (active); in the assay with M14 melanoma, 26.9%.
Take `C=C1CCC2C3(C)COC(c4ccccc4Br)OC3CCC2(C)C1C/C=C1/C(=O)OCC1OC(C)=O` (stereo unspecified): the growth was 21.4% in the assay with DU-145 prostate; -43% (active) with K-562 leukemia; -44.6% (active) with MALME-3M melanoma; -37.1% (active) in the assay on MDA-MB-231 breast; -57.2% (active) in the assay on RXF 393 renal; -13.4% (active) in the assay on SF-268 CNS. In addition, the growth with SF-295 CNS is 27.6%; in the assay on UACC-257 melanoma, -41.6% (active); with M14 melanoma it was -36.7% (active).
As to `COc1ccc(C2CC(=O)Nc3c2c(C)nn3-c2nc3ccccc3[nH]2)cc1` (stereo unspecified), the growth in the assay on DU-145 prostate was 89.1%; with K-562 leukemia, -33.9% (active); with MALME-3M melanoma it was 28.8%; in the assay on MDA-MB-231 breast, 109%; in the assay on RXF 393 renal, 101%; in the assay with SF-268 CNS it was 47.9%. Further, the growth is 85.9% in the assay on SF-295 CNS, 111% with UACC-257 melanoma and 84.5% in the assay on M14 melanoma.
As to `CCOC(=O)C(Cc1cc(I)c(O)c(I)c1)NC(=O)c1ccccc1` (stereo unspecified), the growth is 109% in the assay on DU-145 prostate; 97.1% in the assay with K-562 leukemia; 99.5% in the assay with MALME-3M melanoma; 102% in the assay with MDA-MB-231 breast; 99.1% in the assay with RXF 393 renal; 102% with SF-268 CNS. Further, the figures for the growth with SF-295 CNS, in the assay on UACC-257 melanoma and in the assay with M14 melanoma were 101%, 92.7% and 99.3%, respectively.
For `CN(C)CCCC(=O)Nc1ccc(Cn2nnc3c2C(=O)c2nnn(Cc4ccc(NC(=O)CCCN(C)C)cc4)c2C3=O)cc1`, the growth with DU-145 prostate is 86%; with K-562 leukemia, 70.1%; with MALME-3M melanoma, -33.4% (active); with MDA-MB-231 breast, 3.74% (active); in the assay on RXF 393 renal, 90.8%; in the assay on SF-268 CNS, 80.6%. The growth is 77.8% in the assay with SF-295 CNS, 47.9% in the assay with UACC-257 melanoma and 85.8% with M14 melanoma.
For the molecule `COc1ccc(/C(=C/c2ccc3ccccc3c2)c2nn[nH]n2)cc1OC`, the growth with DU-145 prostate was 20.9%; with K-562 leukemia it was 17.8%; in the assay with MALME-3M melanoma, 49.1%; in the assay on MDA-MB-231 breast, 44.8%; with RXF 393 renal it was -13.3% (active); in the assay on SF-268 CNS, 53.3%. The growth in the assay with SF-295 CNS was 4.59% (active); with UACC-257 melanoma, 66.3%; with M14 melanoma it was 10.9%.
With `COc1ccc2nc3cc(Cl)ccc3c(N3CCN(c4nccc(NCc5ccccc5)n4)CC3)c2c1`, the growth in the assay with DU-145 prostate was 78.7%; with K-562 leukemia, 33%; in the assay on MALME-3M melanoma, 113%; in the assay with MDA-MB-231 breast, 67.5%; with RXF 393 renal it was 42.2%; in the assay with SF-268 CNS it was 72.3%. For the same molecule, the growth was 81.6% in the assay with SF-295 CNS, 88% in the assay on UACC-257 melanoma and 96.3% in the assay with M14 melanoma.
Regarding `COc1cc(-c2c3c(nc4c2c(C)nn4-c2ccccc2)-c2ccccc2C(=O)C3=O)cc(OC)c1OC`, the growth is 92.2% with DU-145 prostate; 76.9% in the assay with K-562 leukemia; 72.4% in the assay on MALME-3M melanoma; 70.9% in the assay on MDA-MB-231 breast; 83.3% in the assay with RXF 393 renal; 78.9% with SF-268 CNS. The growth in the assay with SF-295 CNS is 107%; in the assay with UACC-257 melanoma it was 64.1%; in the assay on M14 melanoma it was 90%.
For the molecule `Cn1cc(-c2nc(-c3c[nH]c4ccccc34)cs2)c2cccnc21`, the growth in the assay on DU-145 prostate was 31.6%; with K-562 leukemia, 18%; with MALME-3M melanoma, 54.7%; with MDA-MB-231 breast, 30.6%; in the assay with RXF 393 renal, 27.9%; in the assay with SF-268 CNS, 52.4%. The growth is 11.5% in the assay with SF-295 CNS, 61.5% in the assay on UACC-257 melanoma and 19.6% in the assay on M14 melanoma.
